Measured values from PubChem BioAssay (NCI).
The panel holds about 79,000 compounds, 15% with a hit somewhere; the sample as a whole holds those more often. A number with no mark means an inactive call. The source made the active and inactive calls. Rule as the data show it: active = growth inhibition above about 70%; inactive = the rest.

Columns and labels:
[1] = NCI Yeast Anticancer Drug Screen. Data for the rad50 strain (AID 155);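 also: 0% = growth of vehicle-only cultures of the same strain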; settings: S. cerevisiae rad50 strain growth inhibition, active compounds read high
Method in brief: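 Compounds were tested on a yeast strain with an engineered DNA damage repair alteration; the reported value is growth inhibition normalised to vehicle treatment.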

[2] = NCI Yeast Anticancer Drug Screen. Data for the mec2-1 strain (AID 157); settings: S. cerevisiae mec2-1 strain, active compounds read high
Method in brief: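 Using mec2-1 yeast: add compound, measure growth, express inhibition versus vehicle-treated cultures.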

[3] = NCI Yeast Anticancer Drug Screen. Data for the sgs1 mgt1 strain (AID 161);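 also: 0% = growth of cultures given vehicle only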; settings: S. cerevisiae sgs1 mgt1 strain, active compounds read high
Method in brief: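 Growth of a repair-deficient yeast mutant was monitored after compound treatment and expressed as inhibition relative to vehicle-treated cultures.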

[4] = NCI Yeast Anticancer Drug Screen. Data for the bub3 strain (AID 167); settings: S. cerevisiae bub3 mutant strain, active compounds read high
Method in brief: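 Growth of a checkpoint-deficient yeast mutant is measured after compound exposure. Values represent inhibition relative to vehicle.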

[5] = NCI Yeast Anticancer Drug Screen. Data for the mlh1 rad18 strain (AID 175); settings: S. cerevisiae mlh1 rad18 strain growth inhibition, active compounds read high
Method in brief: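 Steps: expose repair-defective yeast to compound; measure growth; express inhibition against vehicle-treated controls.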

[6] = NCI Yeast Anticancer Drug Screen. Data for the cln2 rad14 strain (AID 165);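 also: 0% = growth equal to vehicle treated cultures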; settings: S. cerevisiae cln2 rad14 strain, active compounds read high
Method in brief: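 Yeast strain cln2 rad14, bearing defects in cell cycle control and DNA repair, serves as the test system; values reflect growth inhibition compared with vehicle.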

[7] = at 5.0 µM (retest, dose inferred, filed as 0.5)
[8] = at 50.0 µM (retest, dose inferred, filed as 5.0)

## O=[N+]([O-])c1ccc(-n2ncc3cccnc32)c([N+](=O)[O-])c1
[1]; [7]
  growth inhibition: 1%
[1]; [8]
  growth inhibition: 99% (active)
[1]; at 50.0 µM
  growth inhibition: 99% (active)
[2]; [7]
  growth inhibition: -12%
[2]; [8]
  growth inhibition: 99% (active)
[2]; at 50.0 µM
  growth inhibition: 93.6% (active)
[3]; [7]
  growth inhibition: 2%
[3]; [8]
  growth inhibition: 100% (active)
[3]; at 50.0 µM
  growth inhibition: 99.3% (active)
[4]; [7]
  growth inhibition: 33%
[4]; [8]
  growth inhibition: 99% (active)
[4]; at 50.0 µM
  growth inhibition: 92% (active)
[5]; [7]
  growth inhibition: 26%
[5]; [8]
  growth inhibition: 100% (active)
[5]; at 50.0 µM
  growth inhibition: 99.5% (active)

## O=C(C(=O)c1ccncc1)c1ccccc1
[1]; [7]
  growth inhibition: -148%
[1]; [8]
  growth inhibition: -127%
[1]; at 50.0 µM
  growth inhibition: 7.6%
[2]; [7]
  growth inhibition: -52%
[2]; [8]
  growth inhibition: -55%
[2]; at 50.0 µM
  growth inhibition: 23.1%
[6]; [7]
  growth inhibition: -59%
[6]; [8]
  growth inhibition: -59%
[6]; at 50.0 µM
  growth inhibition: 34%
[4]; [7]
  growth inhibition: -64%
[4]; [8]
  growth inhibition: -83%
[4]; at 50.0 µM
  growth inhibition: -12.2%
[5]; [7]
  growth inhibition: -117%
[5]; [8]
  growth inhibition: -114%
[5]; at 50.0 µM
  growth inhibition: -14.6%

## C1=NCCN=Cc2ccccc2NCCNc2ccccc21
[1]; [7]
  growth inhibition: 3%
[1]; [8]
  growth inhibition: 2%
[1]; at 50.0 µM
  growth inhibition: 55.2%
[2]; [7]
  growth inhibition: 6%
[2]; [8]
  growth inhibition: -20%
[2]; at 50.0 µM
  growth inhibition: 58.6%
[3]; [7]
  growth inhibition: 4%
[3]; [8]
  growth inhibition: 41%
[3]; at 50.0 µM
  growth inhibition: 74.8% (active)
[4]; [7]
  growth inhibition: 6%
[4]; [8]
  growth inhibition: 6%
[4]; at 50.0 µM
  growth inhibition: 43.5%
[5]; [7]
  growth inhibition: -3%
[5]; [8]
  growth inhibition: -2%
[5]; at 50.0 µM
  growth inhibition: 69%

## O=C(c1cccc(Cl)c1)c1ccc2ccccc2c1C(=O)O
[1]; [7]
  growth inhibition: 10%
[1]; [8]
  growth inhibition: 1%
[1]; at 50.0 µM
  growth inhibition: 12.3%
[2]; [7]
  growth inhibition: -8%
[2]; [8]
  growth inhibition: 0%
[2]; at 50.0 µM
  growth inhibition: 45.9%
[3]; [7]
  growth inhibition: -1%
[3]; [8]
  growth inhibition: 1%
[3]; at 50.0 µM
  growth inhibition: 0.7%
[6]; [7]
  growth inhibition: -3%
[6]; [8]
  growth inhibition: -1%
[6]; at 50.0 µM
  growth inhibition: 5.6%
[5]; [7]
  growth inhibition: -6%
[5]; [8]
  growth inhibition: 5%
[5]; at 50.0 µM
  growth inhibition: 5.75%

## CCN(C(=O)O)c1ccc(/C=C/c2ccnc3ccccc23)cc1
[1]; [7]
  growth inhibition: 4%
[1]; [8]
  growth inhibition: 94% (active)
[1]; at 50.0 µM
  growth inhibition: 2.4%
[2]; [7]
  growth inhibition: -16%
[2]; [8]
  growth inhibition: 96% (active)
[2]; at 50.0 µM
  growth inhibition: -17.9%
[3]; [7]
  growth inhibition: 5%
[3]; [8]
  growth inhibition: 96% (active)
[3]; at 50.0 µM
  growth inhibition: 40.1%
[6]; [7]
  growth inhibition: -26%
[6]; [8]
  growth inhibition: 91% (active)
[6]; at 50.0 µM
  growth inhibition: -0.1%
[4]; [7]
  growth inhibition: -17%
[4]; [8]
  growth inhibition: 95% (active)
[4]; at 50.0 µM
  growth inhibition: 23%
[5]; [7]
  growth inhibition: -7%
[5]; [8]
  growth inhibition: 91% (active)
[5]; at 50.0 µM
  growth inhibition: 29.4%
